# According to PubChem BioAssay (Tox21):
# “And” between values parts separate entries of the source, which are not always exact repeats. Equal entries are not always repeated. Records with an inconclusive call do not appear. A call without a number means that no potency is given here. The source made the active and inactive calls. Unless noted, calls follow the shape of the dose curve; as a rule, active = well fitted cell-killing curve with a large enough effect in the repeat runs; inconclusive = weak or mixed curves, or effect the other way; inactive = no such curve, though single readings can be large or run the other way.
# Target: Peroxisome proliferator-activated receptor delta (Homo sapiens) (UniProt Q03181)
# Experiment: qHTS assay to identify small molecule antagonists of the peroxisome proliferator-activated receptor delta (PPARd) signaling pathway (AID 743215; active = well fitted inhibition curve with a large enough effect in the signal ratio in the repeat runs, not every such curve was filed as active; the % refers to the signal ratio;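 also: cells stimulated with agonist L165041 at 300 nM final during compound exposure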)
# Conditions: HEK293H PPARd-UAS-bla, beta-lactamase FRET ratio, antagonist, 17 h; series mostly up to 62 µM; ratio activity, negative = inhibition: at the top concentration
# Method in brief: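 Fluorescence from cleaved LiveBLAzer B/G FRET substrate (2 h, room temperature) reports PPARd-driven beta-lactamase in HEK293H UAS-bla cells. Cells had been treated 17 h at 37 C with compound plus 300 nM final L165041.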
# Sequence of Peroxisome proliferator-activated receptor delta (Homo sapiens) (Q03181 whole entry, looked up): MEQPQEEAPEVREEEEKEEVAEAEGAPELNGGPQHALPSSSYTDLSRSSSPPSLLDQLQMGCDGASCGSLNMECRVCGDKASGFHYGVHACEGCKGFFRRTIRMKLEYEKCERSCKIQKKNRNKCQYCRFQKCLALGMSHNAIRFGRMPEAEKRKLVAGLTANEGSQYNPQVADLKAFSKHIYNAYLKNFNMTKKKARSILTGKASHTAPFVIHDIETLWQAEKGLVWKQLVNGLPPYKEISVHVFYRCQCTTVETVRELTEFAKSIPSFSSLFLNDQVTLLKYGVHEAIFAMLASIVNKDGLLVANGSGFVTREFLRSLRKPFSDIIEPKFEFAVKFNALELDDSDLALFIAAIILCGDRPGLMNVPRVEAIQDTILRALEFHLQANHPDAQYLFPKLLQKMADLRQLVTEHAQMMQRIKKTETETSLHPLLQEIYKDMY
SMILES,Potency,"ratio activity, negative = inhibition"
CN1Cc2c(N)cccc2C(c2ccccc2)C1 (stereo unspecified),inactive,
CC(=O)OC/C=C(\C)CCC=C(C)C,inactive,
CO[Si](CCCNCCN)(OC)OC,,-25.8% [at 80.4 µM] (inactive)
CCCOCC(C)O (stereo unspecified),inactive,
COc1ccc2cc3[n+](cc2c1OC)CCc1cc2c(cc1-3)OCO2,inactive,
OC1CCCCC1,inactive,
CC(O)CNCC(C)O (stereo unspecified),inactive,
CC(C)=CCC/C(C)=C/C=O,,-13.9% [at 80.4 µM] (inactive)
CCCCCC(C)=O,inactive,
CCOC(=O)CC(=O)OCC,inactive,
O=[N+]([O-])c1ccccc1C(F)(F)F,inactive,
O=C(O)C1=NN(c2ccc(S(=O)(=O)O)cc2)C(=O)C1,inactive,
Cc1cc(C)c(O)c(C)c1,inactive,
CN=C(NC#N)NCCSCc1nc[nH]c1C,inactive,
COCN(COC)c1nc(N(COC)COC)nc(N(COC)COC)n1,inactive,
CCCCC(CC)COC(=O)c1ccc(C(=O)OCC(CC)CCCC)cc1 (stereo unspecified),inactive,
OC[C@H]1O[C@@H](Oc2ccc(O)cc2)[C@H](O)[C@@H](O)[C@@H]1O,inactive,
COC(=O)/C=C\C(=O)OC,inactive,
CCc1cccc(CC)c1N,inactive,
Brc1ccc(Oc2ccc(Br)cc2)cc1,inactive,

# Target: Bile acid receptor (Homo sapiens) (UniProt Q96RI1)
# Experiment: qHTS assay to identify small molecule antagonists of the farnesoid-X-receptor (FXR) signaling pathway (AID 743217; active = well fitted inhibition curve with a large enough effect in the signal ratio in the repeat runs, not every such curve was filed as active; the % refers to the signal ratio)
# Conditions: HEK293T FXR-UAS-bla, beta-lactamase ratio, CDCA-stimulated, 16 h; series mostly up to 62.6 µM; activity change, negative = inhibition: at the top concentration
# Method in brief: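 FRET fluorescence after 2 h room-temperature LiveBLAzer loading gives the readout. Prior step: FXR-bla HEK 293T cells, seeded and incubated 5 h, received test compounds plus 50 uM final CDCA for 16 h at 37 °C.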
# Sequence of Bile acid receptor (Homo sapiens) (Q96RI1 whole entry, looked up): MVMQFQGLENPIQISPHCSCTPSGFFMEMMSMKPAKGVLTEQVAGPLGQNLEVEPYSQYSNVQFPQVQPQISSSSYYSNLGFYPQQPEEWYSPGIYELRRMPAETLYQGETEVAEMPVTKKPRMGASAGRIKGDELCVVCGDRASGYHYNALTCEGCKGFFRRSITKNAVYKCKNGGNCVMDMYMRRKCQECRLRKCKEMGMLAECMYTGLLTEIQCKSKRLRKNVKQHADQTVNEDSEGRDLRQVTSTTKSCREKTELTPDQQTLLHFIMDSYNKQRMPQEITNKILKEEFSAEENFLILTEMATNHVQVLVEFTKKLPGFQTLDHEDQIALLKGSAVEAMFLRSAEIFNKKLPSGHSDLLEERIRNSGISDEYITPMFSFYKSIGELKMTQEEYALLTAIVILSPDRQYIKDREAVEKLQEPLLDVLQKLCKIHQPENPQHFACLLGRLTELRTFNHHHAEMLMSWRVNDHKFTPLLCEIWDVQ
SMILES,Potency,"activity change, negative = inhibition"
NCCNCCNCCN,inactive,
O=Cc1ccc(CO)o1,inactive,
COc1ccc2cc3[n+](cc2c1OC)CCc1cc2c(cc1-3)OCO2,inactive,
O=C(O)Cc1c[nH]c2ccccc12,inactive,
CCOC(=O)CC(=O)OCC,inactive,
CCCCCCCCCCCCCC(=O)O,,-0.851% (inactive)
C=C(C)CC(C)(C)C,inactive,
NC1CCCCC1N (stereo unspecified),inactive,
Cc1cc(C)c(O)c(C)c1,inactive,
CN=C(NC#N)NCCSCc1nc[nH]c1C,inactive,
COCN(COC)c1nc(N(COC)COC)nc(N(COC)COC)n1,inactive,
CCCCC(CC)COC(=O)c1ccc(C(=O)OCC(CC)CCCC)cc1 (stereo unspecified),inactive,
CC(C)c1ccc(C(C)C)cc1,inactive,

# Test system: not listed separately
# Experiment: qHTS assay to identify small molecule agonists of the farnesoid-X-receptor (FXR) signaling pathway - cell viability counter screen (AID 743218); also: nearly all actives have a fitted effect of over 45% in size; also: potency is read from the fitted curve at half-maximal effect
# Conditions: FXR-bla HEK293T viability, CellTiter-Glo luminescence, 16 h; series mostly up to 62.6 µM; viability change, negative = cytotoxic: at the top concentration
# Method in brief: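 Readout: CellTiter-Glo luminescence, 30 min RT, multiplexed after the FXR-bla FRET reading. HEK 293T FXR-UAS-bla cells received compound 5 h post-plating and were incubated 16 h at 37 C.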
SMILES,Potency,"viability change, negative = cytotoxic"
CCN(CC)CCNC(=O)c1ccc(N)cc1,inactive,
CN1Cc2c(N)cccc2C(c2ccccc2)C1 (stereo unspecified),inactive,
CC(=O)OC/C=C(\C)CCC=C(C)C,inactive,
OCCOCCOCCOCCOCCO,inactive,
NCCNCCNCCN,inactive,
COc1c2ccoc2cc2oc(=O)ccc12,,-11.4% (inactive)
CO[Si](CCCNCCN)(OC)OC,inactive,
CCCOCC(C)O (stereo unspecified),,5.97% (inactive)
O=Cc1ccc(CO)o1,,9.42% (inactive)
COc1ccc2cc3[n+](cc2c1OC)CCc1cc2c(cc1-3)OCO2,,-14.1% [at 81.1 µM] (inactive)
OC1CCCCC1,inactive,
Nc1nc(N)c2nc(-c3ccccc3)c(N)nc2n1,inactive,
CC(O)CNCC(C)O (stereo unspecified),inactive,
O=C(O)Cc1c[nH]c2ccccc12,,-12.1% (inactive)
O=[N+]([O-])c1cc(C(F)(F)F)ccc1Cl,inactive,
CC/C(C)=N/O,inactive,
CC(C)=CCC/C(C)=C/C=O,inactive,
CCCCCC(C)=O,,0.528% (inactive)
CCOC(=O)CC(=O)OCC,inactive,

SMILES,Potency,"viability change, negative = cytotoxic"
CCCCCCCCCCCCCC(=O)O,inactive,
C=C(C)CC(C)(C)C,inactive,
CCCN(CCC)C(=O)SCC,inactive,
NC1CCCCC1N (stereo unspecified),inactive,
O=[N+]([O-])c1ccccc1C(F)(F)F,inactive,
O=C(O)C1=NN(c2ccc(S(=O)(=O)O)cc2)C(=O)C1,inactive,
Cc1cc(C)c(O)c(C)c1,inactive,
O=c1n(CCCN2CCN(c3cccc(Cl)c3)CC2)nc2ccccn12,inactive,
CN=C(NC#N)NCCSCc1nc[nH]c1C,inactive,
COCN(COC)c1nc(N(COC)COC)nc(N(COC)COC)n1,inactive,
CCCCC(CC)COC(=O)c1ccc(C(=O)OCC(CC)CCCC)cc1 (stereo unspecified),inactive,
OC[C@H]1O[C@@H](Oc2ccc(O)cc2)[C@H](O)[C@@H](O)[C@@H]1O,,-13.6% (inactive)
COC(=O)/C=C\C(=O)OC,inactive,
CC(C)c1ccc(C(C)C)cc1,inactive,
O=C(NCC1CCCCN1)c1cc(OCC(F)(F)F)ccc1OCC(F)(F)F (stereo unspecified),inactive,
CC(CN1c2ccccc2Sc2ccccc21)N(C)C (stereo unspecified),49.5 µM (active) and 27.5 µM (active),
CCc1cccc(CC)c1N,inactive,
Brc1ccc(Oc2ccc(Br)cc2)cc1,inactive,
Clc1cccc(Cl)c1NC1=NCCN1,,-11.4% (inactive)
